Source: PubChem (several laboratories)
An excerpt weighted towards active compounds, which were near 3.8% of everything screened.
Beta apoptosis: blocks beta cell apoptosis | protection from apoptosis, % (no concentration beside the values) | AID 435005 | INS-1E cytokine-induced death, ATP luminescence, 48 h; percent of positive-control rescue, neutral wells zero | hit rate 0.8% among 300,000;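 active = Every replicate reaches about 75%, or at least half do and their mean reaches it too, limit read from the data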;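 also: 0% = cytokine-treated negative control wells and 100% = positive control rescue; higher means more ATP so stronger rescue from cytokine killing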
Mdm2 MdmX PPI: human Mdm2/MdmX binding inhibition. SaOS-2 split-luciferase Mdm2/MdmX complementation, luminescence. inhibition, % at 8 µM. hit rate 3% among 330,000. AID 485346;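 active = inhibition of at least 50% at 8 µM in the primary screen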
Jurkat NFkB inh: inhibitors of the PMA/ionomycin-induced NF-kB reporter in Jurkat cells. inhibition, % at 4 µM. AID 435003. hit rate 0.53% among 330,000. PMA/ionomycin-induced NF-kB luciferase reporter, luminescence; in the data active = inhibition above about 50%
697 NFkB inh: lowers PMA/ionomycin-induced NF-kB signal in 697 B cells | 697 B-cell NF-kB luciferase reporter, 16 h | inhibition, % at 4 µM | hit rate 0.33% among 330,000 | AID 435022; in the data active = inhibition above about 35%
NTR1 agonist: NTR1 (human) agonism. P30989. NTR1-U2OS beta-arrestin-GFP spot imaging, agonist mode. activation, % at 20 µM. hit rate 0.17% among 330,000. AID 493036;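 active = activation at or above 40% of the spot to cytoplasm intensity ratio, with at least 20 cells analyzed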;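 also: 0% = DMSO without peptide and 100% = 100 nM NTR1 peptide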
Target sequence (P30989 whole entry, looked up): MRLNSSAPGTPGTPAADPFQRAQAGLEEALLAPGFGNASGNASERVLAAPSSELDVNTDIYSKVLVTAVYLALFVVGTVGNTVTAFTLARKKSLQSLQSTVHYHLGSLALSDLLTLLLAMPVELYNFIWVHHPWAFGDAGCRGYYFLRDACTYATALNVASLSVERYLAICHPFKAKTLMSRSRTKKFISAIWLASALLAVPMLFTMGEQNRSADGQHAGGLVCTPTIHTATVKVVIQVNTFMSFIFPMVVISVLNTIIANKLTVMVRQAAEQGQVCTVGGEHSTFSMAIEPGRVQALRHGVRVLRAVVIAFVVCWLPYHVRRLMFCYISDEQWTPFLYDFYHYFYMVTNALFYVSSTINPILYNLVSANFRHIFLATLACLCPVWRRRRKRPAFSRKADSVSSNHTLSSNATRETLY
A1 inh: inhibitors of the anti-apoptotic protein A1, read as caspase activation | MEF A1-2A-BIM cells, Caspase-Glo 3/7 luminescence, 3 h; percent of clofoctol response, vehicle zero | caspase activation, % (concentration not given with the values) | hit rate 0.066% among 330,000 | AID 2462;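 active = over half of replicate activation scores above 10%, or exactly half above 10 with the replicate mean above 10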
Jurkat NFkB conf: lowers PMA/ionomycin-induced NF-kB signal in Jurkat cells; inhibition, % at 4 µM; hit rate 27% among 2,700; AID 435020; Jurkat NF-kB luciferase, 16 h; shares compounds with Jurkat NFkB inh;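 active = inhibition reaching about 45% at 4 µM in either replicate, limit read from the data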;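 also: plate controls were PMA/ionomycin stimulated DMSO wells for no effect and unstimulated DMSO wells for full effect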
* hit, by the source's call; / = no result shown.

SMILES	Beta apoptosis	Mdm2 MdmX PPI	Jurkat NFkB inh	697 NFkB inh	NTR1 agonist	A1 inh	Jurkat NFkB conf
CCCCOC(=O)Nc1ccc(N2CCCCC2)cc1	2	-165	-182	-163	-2	-1	-95
COc1cccc(CN(C)C(=O)c2ccc(NS(=O)(=O)c3ccc(F)cc3)cc2)c1OC	/	-24	-6	-21	0	0	/
CCN(c1ccccc1)S(=O)(=O)c1ccc(C(=O)NNC(=O)c2ccccc2F)cc1	1	2	11	-16	-1	0	/
CCOc1cc(/C=N\Nc2ccc([N+](=O)[O-])cc2)ccc1OCC(=O)Nc1ccc(C)c(C)c1	5	25	-13	-8	14	0	/
Oc1cccc(/C=N/N=C/c2cccc(O)c2O)c1O	/	13	81*	-191	1	-8	-21
Cc1ccc(C(=O)/C=C/Nc2ccc([N+](=O)[O-])cc2Br)cc1	-2	22	-165	-187	1	-3	-41
COc1ccc2oc(C(=O)OCC(=O)NC(C)(C#N)C3CC3)c(C)c2c1 (stereo not given)	-1	0	4	-2	1	0	/
Cc1noc(C)c1COc1cccc(C(=O)OC(C)C(=O)Nc2ccc3c(c2)OCO3)c1 (stereo not given)	6	42	58*	11	0	2	23
Cc1cnc(NC(=O)c2ccc3c(c2)C(=O)N(Cc2cccnc2)C3=O)s1	-2	7	-32	-13	-1	0	/
COc1ccc(-n2ncc(C(C)NS(=O)(=O)c3ccc(C)s3)c2C)cc1 (stereo not given)	-9	-6	5	15	2	0	/
CC(C)Oc1cccc(C(=O)Nc2ccc(Br)cc2F)c1	-7	-168	-195	-132	4	-3	-120
Clc1ccc2nc3c4ccccc4cnn3c2c1	0	-199	-160	-174	1	-9	-121
COc1ccc(C(=O)NCC(c2ccco2)N2CCc3ccccc32)cc1 (stereo not given)	5	49	63*	-65	2	0	23
CCC1CCc2c(c3ccccc3[nH]c2=O)O1 (stereo not given)	-17	20	0	1	2	0	/
Cc1c(C(=O)OCC2CCCO2)[nH]c2c1C(=O)CC(c1ccco1)C2 (stereo not given)	3	38	55*	-12	0	0	-3
COCCCNC(=O)/C(C#N)=C1\N=C(NC(=O)c2cccs2)c2ccccc21	1	-3	7	13	0	2	/
CC(=O)Nc1nc(-c2ccc3ccccc3c2)cs1	8	-255	-145	-237	-1	-5	/
COc1ccc(OC)c(Nc2cc(C)nc3ccccc23)c1	3	39	67*	-37	1	-1	10
Cc1ccc(Nc2nc(N/N=C/c3c[nH]c4ccccc34)nc(N3CCOCC3)n2)cc1	-6	35	89*	27	31	1	-37
CCCc1cc(-c2ccc3c(c2)COc2c4ccccc4nn2-3)on1	8	-111	-201	-238	0	-8	-94
O=C(Nc1ccc(S(=O)(=O)N2CCN(Cc3ccccc3)CC2)cc1)c1cnccn1	44	10	57*	-6	0	0	54*
Cn1c(=NC(=O)c2cccc([N+](=O)[O-])c2)sc2ccccc21	7	47	-260	-183	6	-6	-160
CC1=NOC(=O)/C1=C\c1ccc(-c2ccc(Cl)c(C(=O)O)c2)o1	/	16	-2	-13	0	/	/
O=C(Nc1ccc(NC(=O)c2ccco2)nc1)c1ccco1	-12	-68	-95	-62	1	-6	/
Cc1cccc(N2CCN(C(=O)c3cc(S(=O)(=O)N4CCOCC4)cn3C)CC2)c1C	-4	28	-5	1	-1	0	/
SMILES	Beta apoptosis	Mdm2 MdmX PPI	Jurkat NFkB inh	697 NFkB inh	NTR1 agonist	A1 inh	Jurkat NFkB conf
N#CC1=C(N)Oc2cc(N)ccc2C1c1cccnc1 (stereo not given)	-5	-3	14	-7	1	-1	/
Cc1ccc(Oc2ccc(OCC(=O)Nc3ccncc3)cc2)cc1	-3	28	65*	23	1	-2	77*
CCCCN(CCO)c1ncnc2sc(-c3ccccc3)cc12	14	16	-10	-15	11	0	/
CCN(Cc1ccccc1)C(=O)COC(=O)Cc1c[nH]c2ccccc12	/	7	2	2	0	/	/
N#CCC(CNc1ncc(C(F)(F)F)cc1Cl)OC(=O)c1ccc(Cl)cc1Cl (stereo not given)	12	-11	70*	-5	14	0	11
Oc1ccc(-c2csc(Nc3ncccn3)n2)cc1	-12	-182	-159	-208	3	-6	-59
O=C(CN1C(=O)NC2(CCCC2)C1=O)Nc1nc(-c2ccccc2)cs1	2	9	-1	13	1	-2	/
Oc1ccc(N2CCN(Cc3cc4c(cc3Br)OCCO4)CC2)cc1	1	8	9	-15	2	0	/
CC(=O)c1cccc(N(C(=O)c2ccco2)C(C(=O)NC2CCCC2)c2ccccc2F)c1 (stereo not given)	-6	17	6	24	2	0	/
CSc1cc(-c2ccccc2)n(Cc2ccccc2Cl)c(=O)c1C#N	18	43	64*	-28	1	0	9
Cc1ccc(S(=O)(=O)NCc2ccc(C(=O)N3CCN(c4ccc([N+](=O)[O-])cc4)CC3)cc2)cc1	35	25	59*	0	3	1	53*
CC(C)(C)c1ccc(C(=O)NCCc2ccccc2)cc1	-4	-59	-185	-240	4	-2	-152
CCC(=O)Nc1ccc(NC(=O)CSc2nc3c(c(=O)n(C)c(=O)n3C)n2CC)cc1	-5	9	-4	8	0	0	/
Cc1ccc2c(c1)N(C(=O)CCC(=O)N1CCC(C(N)=O)CC1)CC(C)O2 (stereo not given)	-5	11	1	9	0	0	/
C=CC[C@H](CC(=O)NCCO)C(=O)NC[C@@H](OC(=O)[C@@H](CC=C)Cc1ccc(F)cc1)c1ccccc1	5	26	-1	-19	-1	-1	/
CC(C)NC(=S)NNc1ncnc2sc3c(c12)CC(C)(C)OC3	-5	5	0	-13	4	1	/
CCCCCCN1C=CC(=C2C(=O)c3ccccc3C2=O)C=C1	18	-6	-138	-125	1	-8	/
COC(=O)C1Cc2c([nH]c3ccccc23)CN1 (stereo not given)	4	-15	53*	-8	-3	1	8
CC(C)(C)c1ccc(/C=N/NC(=O)c2ccccn2)cc1	6	-42	-249	-215	1	-9	-118
Cc1c(C(=O)OCc2ccc(F)cc2)sc2nc3n(c(=O)c12)CCC3	0	2	-25	-38	4	-1	/
CCCC(C(=O)Nc1ccc(S(=O)(=O)Nc2nccs2)cc1)c1ccccc1 (stereo not given)	/	12	11	-13	1	/	/
